The results in this text go back to PubChem BioAssay (NCI).

Compounds without any hit were thinned out: in the full panel of roughly 83,000, 20% have a hit.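 Cells were grown in 96-well plates and exposed to the test compound at a single concentration for 48 hours; results are reported as percent growth, with values below 10 considered active.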 Values without a mark were called inactive. Activity calls are given as the source filed them.

The subject of this test is DU-145 prostate. As to the kind of experiment: NCI-60 one-dose screen, 48 h (100 = growth as untreated, 0 = no growth, -100 = all killed). Particulars: 10 µM.
As to `N=c1nc(N)ncn1-c1ccccc1`, the growth was 112%.

For `COc1ccc(-c2nnc(-c3c(-c4ccccc4)nc4ncccn34)o2)cc1OC`, the growth is 109%.

As to `Nc1ncn([C@@H]2O[C@H](CO)[C@@H](O)[C@H]2O)c(=O)n1`, the growth is 11.5%.

In the case of `CCOC(=O)CCC(NC(=O)c1ccc(N)cc1)C(=O)OCC` (centres undefined), the growth is 112%.

As to `CC(=O)N(C)c1ccc(Nc2ccc(Nc3ccc(N(C)C(C)=O)cc3)c3c2C(=O)c2ccccc2C3=O)cc1`, the growth is 91.2%.

Regarding `COc1ccc(-c2nc3sccn3c2-c2nc3c([nH]2)C(=O)c2ccccc2C3=O)cc1`, the growth is 104%.

With `COc1ccc2c(c1)C(=O)c1c-2c(OCCN(C)C)nc2cc(OC)c(OC)cc12`, the growth is 52%.

Regarding `COc1cc(/C=C\c2cc(OC)c(OC)c(OC)c2)cc(NS(=O)(=O)c2ccc(Cl)cc2)c1OC`, the growth was 19.8%.

Turning to `C=C(C(=O)c1ccccc1)C(NC(C)(C)C)c1ccccc1` (centres undefined), the growth was 20.6%.

As for `O=C1/C(=C/c2ccc(Cl)cc2)SC(=Nc2ccc(Cl)cc2)N1Cc1nc2ccccc2[nH]1`, the growth is 93.7%.

Take `CC12O[C@H](C[C@@H](OC(=O)c3ccccc3)[C@H]1O)n1c3ccccc3c3c4c(c5c6ccccc6n2c5c31)C(=O)NC4=O`: the growth was 58.2%.

Take `COc1ccc(Oc2nc(NC3CCCC3)nc(Sc3ccc(OC)cc3)n2)cc1`: the growth was 91.7%.

Consider `COc1cc(-c2cc(/C=C/C(=O)c3ccc4c(c3)OCO4)[nH]n2)cc(OC)c1OC`, for which the growth was 48%.

Consider `CCN(CC)CCOc1nc2cc(OC)c(OC)cc2c2c1-c1ccc(OC)cc1C2=O`, for which the growth is 64.1%.

For `COc1ccc(-c2nc(-c3nc4cc(Cl)c(Cl)cc4[nH]3)c3ccccn23)cc1`, the growth was 47.5%.

`O=C1/C(=C\c2ccc(Cl)cc2)CN(C(=O)c2ccccc2)C/C1=C\c1ccc(Cl)cc1`: the growth was 24.9%.

As to `Clc1cc2c(c(CSc3nc4ccccc4n4cccc34)c1)OCOC2`, the growth was 106%.

`COc1cc(Cl)cc(-c2nn(-c3cccc(NC(=O)Nc4cc(C(F)(F)F)cc(C(F)(F)F)c4)c3)cc2-c2ccncc2)c1`: the growth was 13.1%.

For the molecule `COc1ccc(OC)c(/C=C/c2nc(SCc3ccccc3)n(-c3ccc(Cl)cc3)n2)c1`, the growth was 77.7%.

Take `CC(=O)/C(=C/c1ccccc1)C(=O)CC(C)C`: the growth was 92.8%.

In the case of `CC(=O)CSC(C)=O`, the growth is 117%.

Take `CNc1ccc(CSc2ccc(C)cc2)cc1`: the growth was 90.8%.

In the case of `c1ccc(C(NC2CC3CCC2C3)c2ccccc2)cc1` (centres undefined), the growth was 108%.

Regarding `COc1cc(-c2nn3c(/C=C4/C(=O)Nc5ccccc54)c(-c4ccc(C)cc4)nc3s2)cc(OC)c1OC`, the growth is 14%.

For the molecule `COc1cc(NC(=O)CSc2nc3ccccc3c(=O)n2CCc2ccccc2)cc(OC)c1OC`, the growth is 45.9%.

Turning to `CN(C)C(=S)N/N=C\C=N/NC(=S)N(C)C`, the growth was 37.4%.

For `COc1cc2cc3c(nc2cc1OC)CCN3Cc1ccc(NC(=O)Nc2ccc(F)cc2F)cc1`, the growth was 91.2%.

As to `O=C(N/N=C\c1cc(Cl)ccc1[N+](=O)[O-])c1ccco1`, the growth was 108%.

`COc1ccc(Cl)cc1-n1nnc(-c2nc3ccccc3[nH]2)c1N`: the growth was 93.4%.

For `COc1ccc(/C=C2/CN(C(=O)c3ccc(C)cc3)C/C(=C\c3ccc(OC)cc3)C2=O)cc1`, the growth was 93.5%.

For the molecule `COc1ccc(Nc2ncnc3c2c(SC)nn3-c2ccccc2)cc1`, the growth is 101%.

Regarding `COc1ccc(-c2cc(/C=C3\C(=O)Nc4ccc(OC)cc43)[nH]n2)cc1`, the growth is 40.4%.

For the molecule `CC(=O)N1N=C(c2ccc(Cl)cc2)CC1c1sc(Cl)nc1Cl` (centres undefined), the growth is 74.7%.

On to `CN(C)c1ccc(-c2cc(-c3cccc(NS(C)(=O)=O)c3)nc(N)c2C#N)cc1`, for which the growth is -25.5% (active).

For `NC(=S)N=Nc1c(O)c2ccccc2c2ccccc12`, the growth is -8.94% (active).

Regarding `O=[N+]([O-])c1ccc(Oc2cc(Cl)c(Cl)cc2Cl)c(C(F)(F)F)c1`, the growth is 104%.

Regarding `O=C(CC(C(=O)c1ccccc1)N1CCOCC1)c1ccccc1` (centres undefined), the growth was 101%.

Turning to `COc1ccc(-c2nn(-c3cccc(NC(=O)Nc4cc(C(F)(F)F)cc(C(F)(F)F)c4)c3)cc2-c2ccncc2)cc1Cl`, the growth is 17.6%.

As to `COc1cc(/C=C/C(=O)c2ccc(Cl)cc2)ccc1OS(=O)(=O)c1ccc(C)cc1`, the growth is 105%.
